# Among all 6,200 compounds or so, about 2,900 (47%) were called active. So high a share suggests a set chosen from earlier hits. The list shows a part of the results. A number with no mark means an inactive call. Cut-off read from the data, not from the text of the source: active = inhibition above about 50%; inactive = the rest.
# Test: Mycobacterium tuberculosis growth inhibition, primary screen (AID 1259343)
# Details: inhibition: at 10 µM, active compounds read high; outcome: 10 uM
row,SMILES,inhibition
1,Cc1nc(-n2nc(-c3cccs3)cc2NC(=O)C2CC2)[nH]c(=O)c1C,-19.4%
2,Cc1nc2ccccc2c(=O)n1NC(=S)NC(=O)c1ccc(Br)cc1,40.8%
3,CC1CCC(C(C)C)C(OC(=O)COC(=O)c2ccc([N+](=O)[O-])o2)C1 (centres undefined),10.8%
4,COCCCNc1nccc2[nH]c(-c3cccc(C(C)C)c3)nc12,78.4% (active)
5,O=C(Nn1cc([N+](=O)[O-])cn1)c1cccc(COc2ccc(Br)cc2)c1,78.8% (active)
6,Nc1[nH]n(-c2ccccc2)c(=O)c1N=Nc1cccc2ccccc12,56.7% (active)
7,C=C(C)C1Cc2c(ccc(C(=O)O)c2O)O1 (centres undefined),48.9%
8,O=S(=O)(NCc1ccc(Cl)cc1)N1CCCCCC1,10.6%
9,Fc1ccc(NN=Cc2ccc3c(c2)OCCO3)c(F)c1,37%
10,C1=CCC(c2nc(Cc3cccnc3)no2)CC1 (centres undefined),-4.1%
11,Cc1cc(=O)[nH]c(-n2nc(C)cc2NC(=O)c2ccco2)n1,101% (active)
12,O=C(Cc1csc(NC(=O)NC2CCCCC2)n1)Nc1ccc(Oc2ccccc2)cc1,-2.63%
13,Cc1cc(=O)[nH]c(-n2nc(C3CC3)cc2NC(=O)c2ccccc2F)n1,101% (active)
14,COc1cccc(-c2cc(CC(=O)N3c4ccccc4CC3C)no2)c1 (centres undefined),38.3%
15,Cc1noc(-c2ccnc(NCc3ccc(C#N)cc3)c2)n1,22.9%
16,O=S(CCCOc1ccc(F)cc1)Cc1ccc(F)cc1Cl (centres undefined),89.6% (active)
17,CCCOCCn1cc(C2CC=CCC2)nn1 (centres undefined),75.7% (active)
18,O=c1c(O)cccc2cc(O)c(O)c(O)c12,64.6% (active)
19,O=C(NCC1COc2ccccc2O1)c1ccc2c(c1)CCC2 (centres undefined),66.8% (active)
20,N#Cc1c(SCc2ccccc2)n[nH]c1-c1cccs1,37.8%
21,O=S(=O)(Nc1c(F)cccc1F)c1cccc(Br)c1,4.09%
22,CCN(CC)c1cc(C)nc(Nc2ccc(NC(=O)c3cccc4ccccc34)cc2)n1,93.6% (active)
23,CCCC(C)NC(=O)COc1ncnc2scc(-c3ccc(C)cc3)c12 (centres undefined),49.2%
24,CCn1cc(C(CC(=O)O)c2cccc(F)c2)c2ccccc21 (centres undefined),18.8%
25,COc1ccc(C2=NOC(CNCc3cccc(F)c3)C2)cc1 (centres undefined),76.2% (active)
26,C=CC[C@H]1CC(C)=C[C@H](CC=C)N1Cc1ncccc1C(=O)O,-5.55%

row,SMILES,inhibition
1,Cc1ccc(C(=O)Nc2ccc(CN3CCN(C)CC3)c(C(F)(F)F)c2)cc1C#Cc1cnc2cccnn12,62.5% (active)
2,Nc1ncc(Cc2ccc(Cl)cc2F)s1,35.3%
3,CCCc1cc(=O)[nH]c(-n2nc(C)cc2NC(C)=O)n1,99.8% (active)
4,COc1ccc2c(Cl)c(C(=O)n3cnc4ccccc43)sc2c1,94.7% (active)
5,O=C(Cn1nnc(-c2ccccc2Cl)n1)Nc1ccc(I)cc1,32.1%
6,CS(=O)(=O)Nc1c(Cl)c(Cl)c(Cl)c(Cl)c1Cl,84% (active)
7,CCSc1nnc(SCc2cccc(OC)n2)s1,90.4% (active)
8,O=C(CCOc1ccccc1)NC12CC3CC(CC(C3)C1)C2,87.8% (active)
9,c1ccc2c(NCCNc3ncnc4ccccc34)cccc2c1,69.3% (active)
10,O=C(Nc1nnc(SCc2ccc(F)cc2)s1)c1ccccc1Br,27.4%
11,COc1ccc(-c2noc(CN3CCCC(OCc4ccccn4)C3)n2)cc1 (centres undefined),50.2% (active)
12,O=C(CSc1nnc2ccccn12)Nc1c(Cl)c(Cl)cc(Cl)c1Cl,-1.75%
13,CCOC(=O)Cc1csc(NC(=S)NC(=O)c2cccs2)n1,88% (active)
14,S=c1sc2c(Cl)ncnc2n1-c1ccccc1,60.9% (active)
15,O=S1(=O)CCN2N=C(SCc3ccc(Cl)cc3)SC2=N1,2.87%
16,O=C(O)C1C2C=CC(O2)C1C(=O)NCc1ccccc1Cl (centres undefined),23.3%
17,Cc1ccc(C(O)c2ncc(-c3ccc(Cl)cc3)[nH]2)cc1 (centres undefined),36.3%
18,O=C(NCCc1ccccc1Cl)c1cccc2ccnn12,44.4%
19,O=C(Nc1ccc(-c2cscn2)cc1)C1CCCN(C(=O)Cc2ccccc2F)C1 (centres undefined),33.2%
20,Cc1ccc(Cn2nnc3c(SCC(=O)OCc4ccccc4)ncnc32)cc1,84.7% (active)
21,CN(CC(=O)Nc1sc2c(c1C#N)CCCCC2)Cc1ccco1,49.1%
22,O=C(Nc1ccc(Oc2ccccc2F)cc1)C1CCN(C(=O)C2CCCCO2)CC1 (centres undefined),88.7% (active)
23,O=C(NC1CCS(=O)(=O)C1)c1ccc(Br)o1 (centres undefined),10.7%
24,CCCc1cnc(Nc2nc(C(N)Cc3ccc(C(F)(F)F)cc3)cs2)nc1 (centres undefined),50.7% (active)
25,N#CCSc1nc2c(c(C3CC=CCC3)c1C#N)CCC2 (centres undefined),66.1% (active)
26,C=C(C)NC(=S)Nc1nccs1,7.83%

row,SMILES,inhibition
1,CC(=NNc1ccnc2cc(Cl)ccc12)c1ccc(C)o1,2.38%
2,O=C1Nc2ccc(Br)cc2C12Nc1ccccc1S2 (centres undefined),5.83%
3,N#CC1CCN(C(=O)Nc2ccc(OCC3CCCCC3)cc2)CC1,40%
4,Cc1ccccc1Cn1c(C)c(C(=O)NCc2ccccc2C(F)(F)F)sc1=O,65.1% (active)
5,Cc1nc(SCC(=O)N2CCCCC2C)c2c3c(sc2n1)CCCC3 (centres undefined),51.5% (active)
6,C=Cc1ccc(CSc2nccn(-c3ccc(C)cc3)c2=O)cc1,95.7% (active)
7,COC(=O)c1cnc(NC(=O)c2cc(F)cc(Br)c2)s1,19.9%
8,CCc1csc(Cn2cc(C(C)c3ccccc3)nn2)n1 (centres undefined),-13.5%
9,Cc1ccc(F)c(OCC2CN(CC(C)O)CCO2)c1 (centres undefined),102% (active)
10,O=C(c1cc(COc2ccc3c(c2)CCCC3)on1)N1CCCN(c2ncccn2)CC1,71.4% (active)
11,CCOc1ccc(-c2nnc(SCC#N)o2)cc1,-18%
12,CN(C)S(=O)(=O)n1cc(/C=C/c2nc(N)nc(-c3ccccc3O)n2)c2ccccc21,13.7%
13,O=C(Nc1ccc(-n2cccn2)nc1)C1CC(c2cccc(F)c2)=NO1 (centres undefined),14.1%
14,Fc1cccc(-c2cnnc(N[C@@H]3C[C@H]3c3ccccc3)n2)c1,19.2%
15,CC(C)C1Oc2ccccc2C2CC(c3ccccc3)=NN21 (centres undefined),63.4% (active)
16,Cc1nnc(NC(=O)C(C)SC(F)(F)F)s1 (centres undefined),91.5% (active)
17,CCc1sc(-c2nnc(CSc3nnc(-c4ccco4)o3)o2)cc1C,-15.2%
18,COc1cccc(OCc2n[nH]c(=S)o2)c1,79.7% (active)
19,COc1cccc(NC(=O)N2CCC(Cc3ccc(F)cc3)CC2)c1,47.7%
20,Cc1nn(-c2ccc(C(F)(F)F)cc2)c(C)c1[C@@H]1C=C[C@@H](NCc2ccc(N(C)C)cc2)C1,78.3% (active)
21,CC1CCc2c(sc3nc(C(C)N4CCOCC4)[nH]c(=O)c23)C1 (centres undefined),49.6%
22,CC(C)(C)c1ccc(OCc2ccc(C(=O)OCC#N)cc2)cc1,-2.26%
23,Cc1cccc(CN2CCCC(C(=O)Nc3ccc(-c4cscn4)cc3)C2)c1 (centres undefined),88.8% (active)
24,CC(Cc1cccnc1)NCc1nc(Cc2ccccc2F)no1 (centres undefined),33.9%
25,CC(=O)Nc1nc(-c2ccc(C)cc2)c(-c2ccccc2)s1,86% (active)
26,Cc1cc(S(=O)(=O)NC2CCCCC2C)ccc1Cl (centres undefined),14.4%

row,SMILES,inhibition
1,Cc1cc(NC(=O)C2CCC2)n(-c2ccc(C(F)(F)F)cn2)n1,79.6% (active)
2,CC(C)=CCc1c(O)ccc(C(=O)Cc2ccccc2)c1O,59.8% (active)
3,Cn1cc(-c2nn(-c3ccccc3)cc2C=NNC(N)=S)c2ccccc21,16.3%
4,Cc1cc(NC(=O)c2csc(-c3ccc(Cl)cc3)n2)n[nH]1,74.4% (active)
5,CN(C)c1cc[n+](Cc2c(Cl)cccc2Cl)cc1,21.9%
6,CC1=C(C(=O)OCCOc2ccccc2)C(c2ccccc2[N+](=O)[O-])NC(=O)N1C (centres undefined),-7.53%
7,CN(CCC1CCCCC1)C(=O)Nc1ccsc1,48.9%
8,CN(CC1COc2ccccc2O1)C(=O)CCl (centres undefined),-21.8%
9,O=C(NC1CCS(=O)(=O)C1)c1ccc(-c2ccc(F)cc2)s1 (centres undefined),79% (active)
10,Cn1cnnc1SCC(=O)Nc1ccc2oc3ccccc3c2c1,76.7% (active)
11,O=C1NC2(CCN(C(=O)Nc3ccc(C(F)(F)F)cc3)CC2)Nc2cc(Cl)ccc21,-1.82%
12,COc1ccc(-n2nnc3c(SCc4cccc(F)c4)ncnc32)cc1,88.2% (active)
13,N#Cc1c(F)cccc1N1CCN(c2ccccc2O)CC1,-21.1%
14,O=C(Nc1cccc(-c2cccc(Cl)c2)c1)C1CCN(Cc2ccncc2)CC1,92.8% (active)
15,O=C(Nc1ccc2c(c1)CN(C(=O)CCCc1cccs1)CC2)c1ccccn1,54.1% (active)
16,COc1ccc(-c2noc(CN3CCC(c4nc5ccccc5o4)CC3)n2)cc1,81.3% (active)
17,O=C1C(=Cc2cccs2)CCC1=Cc1cccs1,103% (active)
18,NC(=O)c1ccccc1OCc1ccccc1C(F)(F)F,42.9%
19,CC(OC(=O)c1ccc([N+](=O)[O-])o1)C(=O)Nc1ccccc1OC(F)F (centres undefined),101% (active)
20,COc1cccc2c1CCCC2CCCN1CCN(C2CCCCC2)CC1 (centres undefined),98.3% (active)
21,Oc1c(Cl)cc(Cl)cc1C1=NNC(c2ccccc2F)C1 (centres undefined),38.9%
22,Cc1c(Cl)cccc1Nc1ccccc1C(=O)O,101% (active)
23,CC(=NNc1ncnc2sc3c(c12)CCC3)c1cc2ccccc2o1,24.7%
24,Cc1ccc(-c2c(C)nn3c(NCc4cccnc4)cc(C)nc23)cc1,30.6%
25,Cc1cc(OCc2cccc(Cl)c2)ccc1N,92.4% (active)
26,Cc1ccccc1C(C)NS(=O)(=O)c1ccc(Cl)cc1 (centres undefined),17.3%

# — PubChem BioAssay AID1259343 (VanderVen Lab, College of Veterinary Medicine, Cornell …, 2017)
